The values below come from PubChem BioAssay.

Assay [1] in a line: polyglutamine-triggered caspase-3 activation inhibitors, cell-based (AID 1583). The conditions noted are these: polyglutamine-induced caspase-3 activation, cell assay; stronger effect = higher value;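 tested at 10 µM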.
The nature of assay [2]: suppressors of polyQ aggregation in yeast, 75Q-TubU reporter (AID 1593). As to conditions: Yeast 75Q polyglutamine aggregation reporter.
A short description of assay [3]: rescue of polyQ-huntingtin neuronal dysfunction in worms, whole organism, C. elegans mechanosensory neurons, N-terminal huntingtin (AID 1599). The conditions noted are these: touch response, stronger effect = higher value.
A short description of assay [4]: inhibitors of mitochondrial cytochrome c release, biochemical, purified mitochondria (AID 1603).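 Note: mouse liver mitochondria challenged with calcium chloride; signal normalized to the plate average as 100%.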 As to conditions: stronger effect = lower value.
A short description of assay [5]: inhibitors of polyQ protein aggregation (AID 1604). As to conditions: polyglutamine-induced protein aggregation inhibition assay; stronger effect = higher value; tested at 2.5 µM.
A short description of assay [6]: enhancers of glutamate uptake in motor neurons, MN-1 cell line (AID 1612).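 Note: tested at 1 µM final; 0% = mean of DMSO vehicle wells on each plate; positive means more glutamate uptake than control and negative means less.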 The conditions noted are these: MN-1 motor neuron cells, stronger effect = higher value.
Assay [7] is described as follows: suppressors of polyglutamine aggregation in yeast, 75Q-TubH (AID 1616). As to conditions: S. cerevisiae 75Q-TubH polyglutamine aggregation suppression; stronger effect = higher value.
Assay [8] is described as follows: hESC survival regulators, cell-based (AID 493140).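 Note: cells exposed to compounds for four days before counting.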 The conditions noted are these: human embryonic stem cell survival screen; stronger effect = higher value.
Assay [9] is described as follows: Cy5 fluorescence interference with SSB-bound oligo, artefact control for HCV NS3 helicase inhibitor project, biochemical, NIH Clinical Collection, E. coli SSB (AID 743268).
Assay [10] relates to Hepatitis C virus NS3 helicase. In words: HCV NS3 helicase inhibitors, primary screen, biochemical, fluorescence polarization, NIH Clinical Collection (AID 743270). As to conditions: NS3 helicase binding to Cy5-dT15 DNA, stronger effect = higher value, concentration not given here. On the technique in general: Polarisation of emitted light reports the rotation of a fluorescent probe.
Assay [11] has as its target Single-stranded DNA-binding protein (Escherichia coli (strain K12)) (UniProt P0AGE0). As to the kind of experiment: E. coli SSB displacement from DNA, counter-screen for HCV NS3 helicase inhibitor project, biochemical, fluorescence polarization, NIH Clinical Collection (AID 743271; in the data active = inhibition above about 28%). The conditions noted are these: stronger effect = higher value, concentration not given here. On the technique in general: A counterscreen serves to expose hits that act by an unwanted route or on another target.

Assay [12] in a line: fluorescence interference in NS3h assay format, artefact control for HCV NS3 helicase inhibitor project, biochemical, NIH Clinical Collection (AID 743272).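 Note: HCV NS3 helicase with a Cy5 labelled single stranded DNA probe.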 As to conditions: fluorescence interference counterscreen, stronger effect = lower value.
The nature of assay [13]: modulation of C. elegans fzo-1 (AID 1259413).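 Note: fzo-1 mutant C. elegans worms in liquid wells.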 As to conditions: C. elegans fzo-1 modulator screen, mean read-out; stronger effect = higher value.
The nature of assay [14]: viability rescue of complex I mutant cybrids, primary screen, cell-based, galactose medium, ATP luminescence (AID 1645843;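 active = z-score of at least 1.8 in each of two replicates, scored against plate mean and spread of sample wells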;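 note: positive z means more ATP and so rescue of galactose-driven cybrid death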). As to conditions: complex I mutant cybrid cells, 72 h, stronger effect = higher value.
In another assay the test system is F380Y/beta1. In words: modulators of BK channel variants, profiling panel, selectivity assay, cell-based, U2OS BacMam, thallium flux, beta subunits (AID 1259406;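 active = thallium flux through the channel raised or lowered by more than 3 SD from vehicle-only wells, actives on both sides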;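 note: initial slope of Thallos dye fluorescence rise after thallium is added; log ratio against the mean of 0.3% DMSO vehicle wells on the same plate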). As to conditions: at 30 µM.
For a further assay, the system named is F380Y/beta4. Described as above. The conditions noted are these: at 30 µM.
In a further assay the test system is R275C/beta4. The description is as above. The conditions noted are these: at 30 µM.
The subject of a further assay is R275C/Slo1WT/beta2. Described as above. As to conditions: at 30 µM.
Assay [15] is described as follows: liver-stage malaria parasite growth inhibition, primary screen, cell-based, HepG2, luciferase luminescence, HepG2 viability (AID 624349; in the data active = parasite load remaining mostly below about 12%, no sharp cut-off; inactive = mostly above about 10%;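 note: 100% = mean of DMSO negative control wells on the same plate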). The conditions noted are these: P. berghei liver stage in HepG2, luciferase luminescence, concentration not given here; parasite load remaining: stronger effect = lower value; viability: measured here: HepG2 viability without parasites.

Where “and” joins values, the source holds several entries; their conditions need not be identical. Equal values may be shown once. For some assays here: Potency and affinity values are given separately. Calls of active or inactive are those of the source. Unless noted, the rule behind the calls is not given here.

On to `COc1ccc(OC)c(C(O)CNC(=O)CN)c1` (configuration not stated), for which the inhibition (as a rule, the drop in the measured response relative to a control, in per cent) in assay [1] was -17.3%; in [10], -2.27% (inactive); in assay [11], -2.76% (inactive). In assay [2], this compound displayed a score of 1.3. The compound also displayed a rescue above control in assay [3] of -4.55. The cytochrome c release ratio in assay [4] came to 1.63. Besides, in assay [5], the inhibition of aggregation was 41.7%. Moreover, the glutamate uptake change in assay [6] was -11.6%. Also, the aggregation suppression score in [7] is 1.16. Besides, the survival in assay [8] was 18.8 (inactive). The fluorescence ratio in [9] was 1 (inactive); in assay [12] it was 1.02 (inactive). Moreover, in assay [13], the mean signal was 239 (inactive). In assay [14], the z-score was 0.54 (inactive). The log fold change Tl+ flux in the assay with F380Y/beta1 is 0.0228 (inactive); with F380Y/beta4, 0.0115 (inactive); with R275C/beta4 it was 0.00841 (inactive); in the assay on R275C/Slo1WT/beta2, 0.0391 (inactive).
`c1ccc2[nH]c(-c3cscn3)nc2c1`: the inhibition in assay [1] was -3.31%; in assay [10] it was 0.45% (inactive); in [11] it was -0.48% (inactive). Moreover, the score in assay [2] came out at 0.53. The rescue above control in assay [3] was -3.36. Further, the cytochrome c release ratio in assay [4] came to 1.13. Besides, in assay [5], the inhibition of aggregation is 30.1%. Further, the glutamate uptake change in [6] is -14%. The compound further returned an aggregation suppression score in assay [7] of 0.142. The survival in [8] was 7.75 (inactive). Besides, the fluorescence ratio in [9] is 1.06 (inactive); in [12], 0.97 (inactive). Also, the mean signal in assay [13] was 278 (inactive). Also, the z-score in [14] was 0.46 (inactive). In addition, the log fold change Tl+ flux in the assay with F380Y/beta1 was -0.00469 (inactive); in the assay with F380Y/beta4 it was 0.0538 (inactive); in the assay with R275C/beta4, -0.00629 (inactive); with R275C/Slo1WT/beta2, 0.0186 (inactive).
On to `COc1ccccc1OCC(O)COC(N)=O` (configuration not stated), for which the values for the inhibition in assay [1], in assay [10] and in [11] were -7.05%, -1.36% (inactive) and -1.24% (inactive), respectively. In addition, the score in assay [2] turned out to be 1.41. The compound also showed a rescue above control in [3] of 1.68. Also, the cytochrome c release ratio in [4] was 0.96. For the same compound, the inhibition of aggregation in assay [5] was 88.8%. The glutamate uptake change in assay [6] was -5.42%. This compound also came in with an aggregation suppression score in assay [7] of 1.52. For the same compound, in [8], the survival was 33.1 (inactive). The fluorescence ratio in assay [9] and in assay [12] was 1 (inactive) each time. In assay [13], the mean signal was 264 (inactive). Further, the z-score in assay [14] was 0.945 (inactive). Moreover, the log fold change Tl+ flux is 0.0402 (inactive) in the assay on F380Y/beta1, 0.0136 (inactive) in the assay on F380Y/beta4, 0.0404 (inactive) with R275C/beta4 and 0.0176 (inactive) in the assay with R275C/Slo1WT/beta2.
Turning to `NC(=O)N1c2ccccc2CC(=O)c2ccccc21`, the results for the fluorescence ratio in [9] and in assay [12] were 0.99 (inactive) and 0.97 (inactive), respectively. Moreover, the inhibition was -5.15% (inactive) in assay [10] and -2.41% (inactive) in assay [11]. The mean signal in assay [13] was 241 (inactive). Also, the z-score in assay [14] is -1.62 (inactive) and -0.18 (inactive). The log fold change Tl+ flux is -0.0277 (inactive) in the assay with F380Y/beta1, -0.0339 (inactive) in the assay with F380Y/beta4, -0.00127 (inactive) in the assay on R275C/beta4 and 0.048 (inactive) in the assay on R275C/Slo1WT/beta2.
Regarding `O=C1C(CCS(=O)c2ccccc2)C(=O)N(c2ccccc2)N1c1ccccc1` (configuration not stated), the inhibition in [1] came out at 18.6%. Also, the score in assay [2] is 0.1. Further, in [3], the rescue above control was -11.1. In [4], the cytochrome c release ratio stood at 0.57. This compound had an inhibition of aggregation in [5] of 71.9%. The glutamate uptake change in assay [6] is -6.33%. Also, the aggregation suppression score in [7] worked out at 0.341. For the same compound, in assay [8], the survival is 40.2 (inactive). Further, the mean signal in assay [13] was 224 (inactive). Moreover, in assay [14], the z-score is -0.05 (inactive). Moreover, the log fold change Tl+ flux was 0.0248 (inactive) in the assay on F380Y/beta1, 0.0952 (inactive) in the assay on F380Y/beta4, -0.0311 (inactive) in the assay on R275C/beta4 and 0.0214 (inactive) in the assay with R275C/Slo1WT/beta2.
For the compound `CCc1cccc2c3c([nH]c12)C(CC)(CC(=O)O)OCC3` (configuration not stated), the results for the inhibition in [1], in assay [10] and in assay [11] were 10.4%, 4.09% (inactive) and -2% (inactive), respectively. In assay [2], this compound displayed a score of 1.08. In assay [3], this compound gave a rescue above control of -7.42. Also, the cytochrome c release ratio in assay [4] came to 0.88. Besides, in assay [5], the inhibition of aggregation came to 57.6%. In addition, in assay [6], the glutamate uptake change is -3.42%. The aggregation suppression score in assay [7] was determined as 0.918. In addition, the survival in assay [8] is 14.8 (inactive). Also, the fluorescence ratio was 1.05 (inactive) in assay [9] and 1.02 (inactive) in assay [12]. Also, the mean signal in assay [13] is 230 (inactive). Also, in assay [14], the z-score is 0.63 (inactive) and -0.035 (inactive). In addition, the log fold change Tl+ flux in the assay with F380Y/beta1 was 0.0385 (inactive); with F380Y/beta4 it was -0.00239 (inactive); in the assay on R275C/beta4, 0.0823 (inactive); in the assay on R275C/Slo1WT/beta2 it was 0.0472 (inactive).
`Cc1ncc([N+](=O)[O-])n1CC(C)O` (configuration not stated): in assay [15], the parasite load remaining is 136% (inactive) and 103% (inactive) and 36% (inactive). In [15], the viability (in general, a per cent measure of how many cells are alive, often set against a control) is 85.3% and 77% and 71%. The figures for the fluorescence ratio in assay [9] and in assay [12] were 1.05 (inactive) and 1 (inactive), respectively. For the same compound, the inhibition was 5.15% (inactive) in [10] and 6.83% (inactive) in [11]. Further, the mean signal in assay [13] was 281 (inactive). Further, the z-score in assay [14] was 0.59 (inactive) and 0.27 (inactive). The log fold change Tl+ flux with F380Y/beta1 is -0.0446 (inactive); in the assay on F380Y/beta4 it was 0.0424 (inactive); with R275C/beta4, -0.0387 (inactive); in the assay with R275C/Slo1WT/beta2, 0.0129 (inactive).
For `C/C=C/C(=O)N(CC)c1ccccc1C`, in assay [8], the survival is 6.17 (inactive). Moreover, the fluorescence ratio in assay [9] is 1.05 (inactive); in [12] it was 1.02 (inactive). Besides, the inhibition is -2.77% (inactive) in [10] and -2.41% (inactive) in [11]. Moreover, the mean signal in assay [13] was 254 (inactive). Further, the z-score in assay [14] is -0.06 (inactive). The log fold change Tl+ flux in the assay with F380Y/beta1 was -0.0381 (inactive); in the assay with F380Y/beta4, -0.00302 (inactive); in the assay on R275C/beta4, -0.00282 (inactive); with R275C/Slo1WT/beta2, 0.00262 (inactive).
In the case of `CO[C@@]1(NC(=O)Cc2cccs2)C(=O)N2C(C(=O)O)=C(COC(N)=O)CS[C@@H]21`, the inhibition in [1] is 10%; in assay [10], 0.45% (inactive); in assay [11], 27.7% (active). Moreover, the score in assay [2] worked out at 0.25. In [3], this compound displayed a rescue above control of -4.75. Also, the cytochrome c release ratio in assay [4] worked out at 0.94. This compound also registered an inhibition of aggregation in [5] of 27.8%. Moreover, the glutamate uptake change in assay [6] was -21.4%. The compound further had an aggregation suppression score in assay [7] of 0.182. For the same compound, the survival in [8] was 2.08 (inactive). For the same compound, the fluorescence ratio was 1.06 (inactive) in assay [9] and 1.01 (inactive) in [12]. Besides, the mean signal in assay [13] is 248 (inactive). The z-score in assay [14] was -0.58 (inactive). For the same compound, the log fold change Tl+ flux with F380Y/beta1 was -0.00712 (inactive); in the assay with F380Y/beta4, -0.02 (inactive); in the assay with R275C/beta4 it was 0.0012 (inactive); in the assay on R275C/Slo1WT/beta2, 0.00869 (inactive).
